Assay results from PubChem BioAssay (Tox21).
Values without a mark were called inactive. Calls follow the shape of the full dose curve. Inconclusive results are not listed.

Each compound was assayed against Acetylcholinesterase (Homo sapiens) (UniProt P22303) (assay: Acetylcholinesterase (AChE) small molecule antagonists: colormetric cell-based qHTS assay (AID 1347395; also: nearly all actives have a fitted effect of over 30% in size)). Conditions: SH-SY5Y cells AChE activity, colorimetric (Ellman); series mostly up to 115 µM; activity, negative = inhibition: at the top concentration.
How it was run: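 Quantitative HTS in attached SH-SY5Y cells: 30 min compound exposure, then 90 min with acetylthiocholine and DTNB at 37 C; colour from thiocholine reports AChE activity.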
% is scaled to controls: 0 for no effect and ±100 for the full control effect.

Sequence of Acetylcholinesterase (Homo sapiens) (P22303 whole entry, looked up): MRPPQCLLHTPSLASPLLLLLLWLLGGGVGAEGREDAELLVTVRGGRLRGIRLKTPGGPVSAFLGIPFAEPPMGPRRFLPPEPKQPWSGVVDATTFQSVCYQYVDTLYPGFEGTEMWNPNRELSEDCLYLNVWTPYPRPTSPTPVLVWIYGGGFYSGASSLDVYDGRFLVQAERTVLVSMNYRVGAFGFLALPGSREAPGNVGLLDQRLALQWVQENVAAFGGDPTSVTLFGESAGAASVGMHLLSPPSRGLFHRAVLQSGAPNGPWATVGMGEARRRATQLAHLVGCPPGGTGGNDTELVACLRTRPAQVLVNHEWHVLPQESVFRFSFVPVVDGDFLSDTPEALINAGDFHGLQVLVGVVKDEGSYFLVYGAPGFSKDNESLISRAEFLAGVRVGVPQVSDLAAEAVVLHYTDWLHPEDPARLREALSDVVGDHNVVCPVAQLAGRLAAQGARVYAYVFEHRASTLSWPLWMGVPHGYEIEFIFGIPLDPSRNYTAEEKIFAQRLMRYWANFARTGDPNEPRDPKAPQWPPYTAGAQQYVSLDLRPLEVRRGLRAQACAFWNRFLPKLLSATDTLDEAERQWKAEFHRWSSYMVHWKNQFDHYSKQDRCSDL

| SMILES | activity, negative = inhibition |
| --- | --- |
| CCCCCCCCCCCCCCCCCC(=O)OCCCCCCCCCCCCCC(C)C | -3.54% |
| COc1ccc(OC)c(Cl)c1 | 5.19% |
| CCCCCCOC(=O)CCCCC(=O)OCCCCCC | 2.1% |
| CCCCCCc1ccc(N)cc1 | 4.08% |
| CC(C)[C@H]1CC[C@H](C)C[C@@H]1O | 0.716% |
| FC(F)(F)C(Cl)(Cl)Cl | 1.22% |
| [O-][n+]1ccc(Cl)cc1 | 1.3% |
| Cc1cc(C)cc([N+](=O)[O-])c1 | -0.171% |
| O=CC1CC1 | 3.13% |
| O=C(O)CCCCCCCCCCCBr | -0.848% |
| CCC(CC)C(C)CCOC(C)=O (stereo not drawn) | 2.61% |
| O=C(OCc1ccccc1)C(=O)OCc1ccccc1 | 0.21% |
| Cc1c(NC(C)C)c(=O)n(-c2ccccc2)n1C | -7.31% [at 52.9 µM] |
| CCCCCCC1(C)CCC(=O)O1 (stereo not drawn) | 1.75% |
| C#CCOC(=O)[C@@H](C)Oc1ccc(Oc2ncc(Cl)cc2F)cc1 | 0.854% |
| COc1ccc(CCC(=O)c2c(O)cc(O[C@@H]3O[C@H](CO)[C@@H](O)[C@H](O)[C@H]3O[C@@H]3O[C@@H](C)[C@H](O)[C@@H](O)[C@H]3O)cc2O)cc1O | 0.489% |
| CC(=O)c1c(C)cc(C(C)(C)C)cc1C | 1.09% |
| CCC1Nc2cc(Cl)c(S(N)(=O)=O)cc2S(=O)(=O)N1 (stereo not drawn) | -8.41% [at 52.9 µM] |
| CCOC(=O)[C@@H](C)Oc1ccc(Oc2nc3ccc(Cl)cc3o2)cc1 | 1.16% |
| Cc1cccc(CN2CCN(C(c3ccccc3)c3ccc(Cl)cc3)CC2)c1 (stereo not drawn) | -8.96% [at 52.9 µM] |

| SMILES | activity, negative = inhibition |
| --- | --- |
| COc1ccc2sc(C(=O)Nc3nnn[nH]3)c(OC(C)C)c2c1 | 0.992% |
| Nc1cccc(S(=O)(=O)O)c1 | -0.421% |
| CO[Si](CCC1CCC2OC2C1)(OC)OC (stereo not drawn) | 0.361% |
| C=C1CCC2CC1C2(C)C (stereo not drawn) | 4.65% |
| CC[C@H]1OC(=O)[C@H](C)[C@@H](O[C@H]2C[C@@](C)(OC)[C@@H](O)[C@H](C)O2)[C@H](C)[C@@H](O[C@@H]2O[C@H](C)C[C@H](N(C)C)[C@H]2O)[C@](C)(OC)C[C@@H](C)C(=O)[C@H](C)[C@@H](O)[C@]1(C)O | 6.27% |
| Cc1ccnc(N)c1 | 4.19% |
| C=CCCCCCCCCC(=O)OCCCC | -0.606% |
| C=CC(=O)NC(C)(C)C | 0.227% |
| CCCCCCOc1ccccc1C(N)=O | -0.0717% [at 52.9 µM] |
| CC[N+](CC)(CC)Cc1ccccc1 | 0.0784% |
| NCCC(O)(P(=O)(O)O)P(=O)(O)O | 1.68% [at 52.9 µM] |
| Cn1c(=O)c2c(ncn2CC(=O)O)n(C)c1=O | 0.634% [at 52.9 µM] |
| COc1cc(C=C2CCC/C(=C\c3ccc(O)c(OC)c3)C2=O)ccc1O | 0.184% [at 52.9 µM] |
| [O-][n+]1cccc(CO)c1 | -4.05% [at 52.9 µM] |
| CC1(C)CCC(C)(C)c2cc(C(=O)Nc3ccc(C(=O)O)cc3)ccc21 | 0.651% |
| O=C(OC(=O)c1ccccc1)c1ccccc1 | -0.0091% |
| CCCCCOC(=O)CCCCC | 0.404% |
| C/C=C/C=C/C=O | 1.45% |
| NCC[C@H](O)C(=O)N[C@@H]1C[C@H](N)[C@@H](O[C@H]2O[C@H](CN)[C@@H](O)[C@H](O)[C@H]2O)[C@H](O)[C@H]1O[C@H]1O[C@H](CO)[C@@H](O)[C@H](N)[C@H]1O | -3.35% [at 0.435 µM] |

The compounds below were run against Acetylcholinesterase (Homo sapiens) (UniProt P22303) (assay: Acetylcholinesterase (AChE) small molecule antagonists: enzyme-based qHTS assay (AID 1347397; also: nearly all actives have a fitted effect of over 55% in size)). Conditions: Potency: AChE enzyme activity inhibition; outcome: AChE enzyme activity inhibition; series mostly up to 115 µM; activity change, negative = inhibition: at the top concentration.
How it was run: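 In this quantitative HTS, compounds from the Tox21 10K collection were preincubated 30 min at ambient temperature with recombinant human AChE dispensed at 50 mU/mL. Hydrolysis of acetylthiocholine was then followed for 10 min by DTNB colour development.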

| SMILES | activity change, negative = inhibition |
| --- | --- |
| CCCCCCCCCCCCCCCCCC(=O)OCCCCCCCCCCCCCC(C)C | -1.09% |
| COc1ccc(OC)c(Cl)c1 | 3.31% |
| CCCCCCOC(=O)CCCCC(=O)OCCCCCC | -0.375% |
| CCCCCCc1ccc(N)cc1 | 1.1% |
| CC(C)[C@H]1CC[C@H](C)C[C@@H]1O | -2.73% |
| FC(F)(F)C(Cl)(Cl)Cl | -0.136% |
| [O-][n+]1ccc(Cl)cc1 | 0.723% |
| Cc1cc(C)cc([N+](=O)[O-])c1 | 0.682% |
| O=CC1CC1 | 0.815% |
| O=C(O)CCCCCCCCCCCBr | 0.115% |
| CCC(CC)C(C)CCOC(C)=O (stereo not drawn) | 0.46% |
| O=C(OCc1ccccc1)C(=O)OCc1ccccc1 | 3.03% |
| Cc1c(NC(C)C)c(=O)n(-c2ccccc2)n1C | 0.34% [at 53 µM] |
| CCCCCCC1(C)CCC(=O)O1 (stereo not drawn) | 0.141% |
| C#CCOC(=O)[C@@H](C)Oc1ccc(Oc2ncc(Cl)cc2F)cc1 | -0.0107% |
| COc1ccc(CCC(=O)c2c(O)cc(O[C@@H]3O[C@H](CO)[C@@H](O)[C@H](O)[C@H]3O[C@@H]3O[C@@H](C)[C@H](O)[C@@H](O)[C@H]3O)cc2O)cc1O | -0.0876% |
| CC(=O)c1c(C)cc(C(C)(C)C)cc1C | -0.0051% |
| CCC1Nc2cc(Cl)c(S(N)(=O)=O)cc2S(=O)(=O)N1 (stereo not drawn) | -2.49% [at 53 µM] |
| CCOC(=O)[C@@H](C)Oc1ccc(Oc2nc3ccc(Cl)cc3o2)cc1 | -3.05% |
| Cc1cccc(CN2CCN(C(c3ccccc3)c3ccc(Cl)cc3)CC2)c1 (stereo not drawn) | -0.415% [at 53 µM] |

| SMILES | activity change, negative = inhibition |
| --- | --- |
| COc1ccc2sc(C(=O)Nc3nnn[nH]3)c(OC(C)C)c2c1 | 1.58% |
| Nc1cccc(S(=O)(=O)O)c1 | 0% |
| CO[Si](CCC1CCC2OC2C1)(OC)OC (stereo not drawn) | 0.707% |
| C=C1CCC2CC1C2(C)C (stereo not drawn) | -0.595% |
| CC[C@H]1OC(=O)[C@H](C)[C@@H](O[C@H]2C[C@@](C)(OC)[C@@H](O)[C@H](C)O2)[C@H](C)[C@@H](O[C@@H]2O[C@H](C)C[C@H](N(C)C)[C@H]2O)[C@](C)(OC)C[C@@H](C)C(=O)[C@H](C)[C@@H](O)[C@]1(C)O | 0.258% |
| Cc1ccnc(N)c1 | -2.5% |
| C=CCCCCCCCCC(=O)OCCCC | 0.141% |
| C=CC(=O)NC(C)(C)C | 1.03% |
| CCCCCCOc1ccccc1C(N)=O | -0.265% [at 53 µM] |
| CC[N+](CC)(CC)Cc1ccccc1 | -1.49% |
| NCCC(O)(P(=O)(O)O)P(=O)(O)O | 0.57% [at 53 µM] |
| Cn1c(=O)c2c(ncn2CC(=O)O)n(C)c1=O | -1.08% [at 53 µM] |
| COc1cc(C=C2CCC/C(=C\c3ccc(O)c(OC)c3)C2=O)ccc1O | -9.08% [at 53 µM] |
| [O-][n+]1cccc(CO)c1 | -0.357% [at 53 µM] |
| CC1(C)CCC(C)(C)c2cc(C(=O)Nc3ccc(C(=O)O)cc3)ccc21 | -0.263% |
| O=C(OC(=O)c1ccccc1)c1ccccc1 | 0.545% |
| CCCCCOC(=O)CCCCC | 0.347% |
| C/C=C/C=C/C=O | 1.91% |
| NCC[C@H](O)C(=O)N[C@@H]1C[C@H](N)[C@@H](O[C@H]2O[C@H](CN)[C@@H](O)[C@H](O)[C@H]2O)[C@H](O)[C@H]1O[C@H]1O[C@H](CO)[C@@H](O)[C@H](N)[C@H]1O | 0.773% [at 0.435 µM] |
